Experimental data: the supplement of paper PMC3334620
Whole data set: some 33,000 sequences, median “E-score (-0.5 to 0.5)” near -0.016, cut for the highest 2% near 0.32. Shown is part of a subset that was picked to be rich in the highest values.

Molecular target: T1, Stp1 (UniProt B3LFK1)
T1 sequence: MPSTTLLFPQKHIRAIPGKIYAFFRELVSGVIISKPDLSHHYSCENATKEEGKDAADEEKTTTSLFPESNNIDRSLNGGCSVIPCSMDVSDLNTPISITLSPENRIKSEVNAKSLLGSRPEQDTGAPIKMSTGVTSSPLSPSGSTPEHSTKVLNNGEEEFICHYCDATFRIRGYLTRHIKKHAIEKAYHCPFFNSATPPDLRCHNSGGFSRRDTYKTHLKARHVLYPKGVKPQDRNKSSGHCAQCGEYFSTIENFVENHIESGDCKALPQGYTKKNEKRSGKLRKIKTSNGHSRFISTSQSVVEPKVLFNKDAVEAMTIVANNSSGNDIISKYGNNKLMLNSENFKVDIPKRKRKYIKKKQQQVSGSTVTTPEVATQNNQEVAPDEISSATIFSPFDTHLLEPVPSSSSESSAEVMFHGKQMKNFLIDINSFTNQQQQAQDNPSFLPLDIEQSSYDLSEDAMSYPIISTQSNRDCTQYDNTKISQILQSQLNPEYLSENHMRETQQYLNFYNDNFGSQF
Experiment: PBM E-score (8-mer binding enrichment) (E-score (-0.5 to 0.5)); higher = stronger / more preferred TF binding
Conditions: protein concentration: 200 nM; construct: GST-full length
How it was run: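 Yeast transcription factors, full-length or as DNA-binding domains, were expressed with a GST tag using PURExpress in vitro transcription/translation. At about 100-200 nM they were applied to universal all-10-mer Agilent arrays, double-stranded by primer extension on fresh or once-stripped slides. Fluorescent anti-GST detected bound protein, and masliner normalised the scans. E-scores for ungapped eight-base words, pooled with reverse complements, came from the Universal PBM Analysis Suite.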

Sequence | PBM E-score
GGGAGACC | -0.355
CTGTGCGA | -0.0295
CTGAGCGC | 0.0168
CTCGGCGC | 0.382
CAGGATTC | -0.173
GAAAGACC | -0.321
GCAGTGCA | -0.0796
GGGCACCC | -0.0477
CTCGGGGC | -0.163
CGGCTTGC | 0.37
AGACGGCA | 0.449
AGACGCCA | 0.00574
AGGTGAAG | -0.132
CGCGCGAA | 0.129
CGCCCTGC | 0.346
CAGAGCCA | -0.148
CCCGGCCG | -0.152
CCCTCGTA | -0.0643
AACAGCCG | 0.255
TCCGTCCA | -0.122
CGACTACC | -0.22
CTTCTAGC | -0.0527
GACGGCGC | 0.451
AACCGCCC | -0.149
CTCGGCGA | 0.123

Sequence | PBM E-score
AAGGCGCC | 0.424
AGGCCAAT | -0.152
CTGCATGC | 0.12
AGGCGACT | 0.0881
AGGCGTAC | 0.137
ATTTATTA | 0.324
AGACATTC | -0.19
CCTGCACC | -0.271
GCCGGCTA | 0.0397
AAGCCGGG | -0.211
CGAGGCAG | 0.12
CCGAACGG | 0.334
ATTCTCAC | 0.0144
CCTGGCCG | -0.105
ATCTAAAG | -0.0363
ACGCGCCA | 0.0175
AAAAGAAT | 0.322
AAGCCGAG | -0.0198
AAGCGCCA | 0.0796
AAGGCGGA | -0.099
TGGCAAAA | 0.292
GCCGTTCA | 0.441
GACTGCTC | -0.287
AGTGGGCG | 0.0679
TGAGGCAA | 0.234

Sequence | PBM E-score
AACGCATG | -0.0148
GAGATAGC | -0.111
CGCGGCCC | 0.349
CTTCAAGC | 0.0107
CCTCGCAG | -0.0486
ATCACTAA | 0.0331
ATCTGCAA | -0.145
AGTGCCTC | 0.347
GAGGGTAC | -0.22
AAACGGCC | 0.368
ACCGCGCA | 0.0261
CACCCTAG | -0.172
CCGTTTAA | 0.349
GCATTTCC | 0.146
AAGCTGTG | -0.106
ATGGCGAC | 0.0528
ATCGGCGG | 0.262
CTGATGCC | 0.187
GCTCGCCC | -0.205
ACTGTTCC | -0.131
CAGATTGC | 0.057
CGGCACAG | 0.398
GACGCGCC | 0.348
AAACGGTA | 0.166
AGGCCGCC | -0.0139

Sequence | PBM E-score
CAAGGCCG | 0.103
ACAGGCAC | -0.047
ACGGAATA | 0.0278
GAGAAGCC | -0.0953
AGTCGAAC | -0.146
AGCCGTGG | 0.334
ATGCGCCA | 0.0976
GCGTGCGA | -0.0235
ACGTGCCA | 0.148
CGCACCGA | 0.0478
AGACACAA | 0.154
CTATGGTA | -0.0844
CGCCTTGC | 0.35
AGAGCCGC | 0.44
GCAACAGC | 0.0755
CGCCGTCA | 0.216
AAGGGCGT | 0.0591
GCGCCTGA | 0.16
AGCCGCGG | 0.376
GGCACGGA | 0.376
CGGGTGGA | -0.162
AGGCACTA | 0.301
AGGTGCCG | 0.385
ATTGAGGC | 0.146
CGGCATTA | 0.436

Sequence | PBM E-score
CGCCTTGA | 0.0844
AATAAGGC | 0.231
CAGACCCC | -0.381
TATTGAGA | 0.0944
GTACACGA | 0.136
CCGGCAGA | -0.0739
GGGCGCCC | 0.255
CTACGGCC | 0.126
GCGCCGAA | 0.389
AACATTCT | 0.215
CGCCTTTC | 0.354
CGCCGCCG | 0.402
AGCCACTC | 0.0834
CATATTCC | -0.14
CGCCGCAG | 0.436
GGACGGCA | 0.441
AGCGTGCG | 0.237
AGCCGCAC | 0.42
GCCCTACA | 0.0881
AAATGTCT | -0.057
CCTAATCA | -0.0333
GTGCCTCA | 0.365
CCGCACCA | 0.237
AGGAGGAT | -0.107
ATTCTAAG | 0.126

Sequence | PBM E-score
CCCGCAGA | 0.06
CGGCATGA | 0.346
AGTCTTCC | -0.0735
GGCGGCTA | 0.207
ACATAAAC | 0.129
AGCGCCAA | -0.059
AACTGCGG | 0.173
CGCCTTAA | 0.211
AGCCGCGC | 0.424
ACAGTGCC | 0.321
ATACGCCA | 0.0267
AGTCTGGC | -0.207
GCCGTGAA | 0.361
AACCGCCG | 0.324
GCTGCCCC | -0.0352
TGGGGCAA | -0.00868
AAACGCTT | -0.0887
CGGGCATA | -0.155
ACGGTGCC | 0.396
CCAGAGAG | -0.245
GTAAGAGA | -0.0111
CACACTCA | 0.0928
CGAGGCAC | 0.384
ATTGCCGA | 0.177
AGTTAAGG | -0.0459

Sequence | PBM E-score
CGCGCGCA | 0.272
CCCTAGGA | -0.314
CTGCACGA | -0.152
GCGCAAAA | 0.227
TATTAGCA | 0.0213
TCGCCGAA | 0.105
ACGCCTCT | 0.0123
AAAAGCCT | -0.0406
GCTTTGGA | 0.103
AGAGAGCA | -0.213
AGGACGGA | -0.161
CCGGCTTC | -0.0259
CGCCGGCG | 0.312
ACAGGGCA | 0.244
CTCCGCGC | 0.227
ACAGCCGC | 0.25
CCACGCCC | -0.188
GCTGTTGA | 0.169
GGCGCCTA | 0.362
AAGCGGAA | 0.0259
AACCATTA | 0.123
GACGCCGA | 0.304
AGAATAAC | -0.00738
TCCAAGCA | 0.0574
ATTTCGCC | 0.336
